USP1 inh – blocks the human USP1/UAF1 deubiquitinase complex; Potency, µM (highest dose often 57.1 µM), inactives show at the top dose activity change, negative = inhibition, usual class: inhibitors; recombinant USP1/UAF1, Ub-Rhodamine cleavage fluorescence; actives 0.23% (n = 390,000); O94782; further: potency means the concentration at half of the fitted maximal effect; on the % scale 0 is the no-effect control and ±100 the full control effect; nearly all actives have a fitted effect of over 60% in size
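Step one: compound is pinned into 1nM USP1/UAF1 in HEPES pH 7.8 buffer with TCEP. Step two: 15 min room-temperature incubation. Step three: Ub-Rho (150nM final) starts cleavage, tracked by fluorescence over six one-minute reads.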
D1 antagonist – blocks dopamine activation of the human D1 receptor; actives 3.2% (n = 360,000); HEK293 TREx D1 cells, calcium flux, dopamine EC80; active compounds read low; activity change, negative = inhibition, % at 10 µM; AID 504652; in the data active means activity change below about -30%; further: on the % scale 0 is the no-effect control and ±100 the full control effect
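HEK293 T-REx cells expressing inducible, force-coupled D1 receptor; no-wash Ca dye, 30–90 min RT. Cmpd → 180 s read at 1 Hz → EC80 DA → 180 s read.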
TRHR agonist-1 – activates the human TRH receptor; actives 0.18% (n = 360,000); TRHR cells, calcium flux fluo-8, FDSS agonist mode; activation, % at 2 µM; P34981; in the data active means activation above about 30%; further: 0% is about no effect
Target sequence (P34981 whole entry, looked up): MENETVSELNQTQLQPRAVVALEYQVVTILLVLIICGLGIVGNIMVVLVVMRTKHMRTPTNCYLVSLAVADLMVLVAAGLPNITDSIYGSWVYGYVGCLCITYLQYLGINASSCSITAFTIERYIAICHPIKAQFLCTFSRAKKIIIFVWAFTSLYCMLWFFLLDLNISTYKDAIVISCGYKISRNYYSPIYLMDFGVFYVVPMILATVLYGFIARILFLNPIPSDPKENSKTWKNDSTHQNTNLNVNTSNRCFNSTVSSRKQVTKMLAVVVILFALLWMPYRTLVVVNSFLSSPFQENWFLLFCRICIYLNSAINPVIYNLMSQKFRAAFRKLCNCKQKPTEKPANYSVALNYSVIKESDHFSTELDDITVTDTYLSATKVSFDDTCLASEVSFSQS
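TRHR-expressing cells loaded with fluo-8 calcium dye; 23 nL library compound pin-transferred, kinetic FDSS fluorescence (Ex 480/Em 530) recorded about 180 s for agonist-induced calcium release, before a 10 nM TRH EC20 addition for potentiator mode.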
D1 PAM – human D1 dopamine receptor positive modulation; P21728; HEK293 TREx D1 cells, calcium flux, dopamine EC20 potentiation; potentiation, % at 10 µM; actives 0.036% (n = 360,000); in the data active means potentiation above about 30%; further: 0% is about no effect
TRHR enhancer-1 – allosterically enhances the human TRH receptor; actives 0.66% (n = 360,000); P34981; TRHR cells, fluo-8 calcium fluorescence, EC20 TRH enhancement; AID 493056; enhancement, % at 2 µM; in the data active means enhancement above about 30%; further: 0% is about no effect
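TRHR-expressing cells loaded with fluo-8 calcium dye were read kinetically (ex 480/em 530) during compound addition, then stimulated with an EC20 of TRH (10 nM final). Enhancement of the Gq-mediated intracellular calcium response was scored.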
D1 agonist – human D1 receptor agonism; P21728; HEK293 T-REx D1 cells, calcium flux, agonist mode; activation, % at 2 µM; actives 1% (n = 360,000); AID 504660; in the data active means activation above about 30%; further: 0% is about no effect
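Inducible HEK293 T-REx D1 cells, force-coupled to calcium signalling, were plated at 4000 cells/well with tetracycline and held overnight at 30 C. After no-wash calcium dye loading, compound-evoked calcium rise over 180 s flagged agonists.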
TRHR enhancer-2 – human TRH receptor allosteric enhancement confirmation; TRH receptor cell assay, enhancer confirmation qHTS; shares compounds with TRHR enhancer-1; AID 493076; 970 tested, under 10 active; activity change, negative = inhibition, % at 46.1 µM;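 further: compound effect scored on response to added TRH at EC20 of 10 nM; 0% is about no effect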
TRHR agonist-2 – human TRH receptor agonism confirmation. shares compounds with TRHR enhancer-1. TRHR-expressing cells, agonist activation read-out. Potency, µM (doses to about 46.1 µM), inactives show at the top dose activation, most hits filed as activators. actives 8% (n = 970). AID 493078; further: potency means the concentration at half of the fitted maximal effect; 0% is about no effect; nearly all actives have a fitted effect of over 75% in size
* marks the source's active call; other numbers are inactive results; ? = inconclusive; / = not tested or not shown. Rows were chosen to be rich in hits. Some 4.4% of all compounds tested hit in one or more screens of this group. Unless noted, the call rests on the fitted dose curve; in most records, active means well fitted curve in the direction sought with a large enough effect; inconclusive means small, poorly fitted or top-dose-only effect, or another doubt; inactive means no such curve, though single readings can be large; an effect the other way counts as inactive or inconclusive.

SMILES	USP1 inh	D1 antagonist	TRHR agonist-1	D1 PAM	TRHR enhancer-1	D1 agonist	TRHR enhancer-2	TRHR agonist-2
O=C(NCc1ccc2c(c1)OCO2)c1nc(S(=O)(=O)Cc2ccccc2)ncc1Cl	-5%	-28	-1	-5	-5	1	/	/
CCC(C)NCC(O)(c1ccc(Cl)cc1)c1ccc(Cl)cc1 (configuration not stated)	-14%	11	1	-3	50*	6	-5	?
CC(C)Cc1ccc(S(=O)(=O)Nc2cccnc2)cc1	0%	-8	0	-1	58*	18	-6	1%
CCCS(=O)(=O)c1nc(S(=O)(=O)c2ccc(C)cc2)c(N(CC)CC)s1	-21%	1	1	-1	-4	9	/	/
CCOc1ccc(CN(C(=O)/C=C/c2ccco2)C2CCS(=O)(=O)C2)cc1 (configuration not stated)	-15%	4	41*	-1	-8	0	1	1%
O=C(Nc1cccc(Cl)c1)c1cc(S(=O)(=O)N2CCCc3ccccc32)ccc1F	-12%	5	1	-3	8	2	/	/
CCN(CC)C(=O)c1sc2c(c1C)c(=O)n(-c1ccc(C)c(C)c1)c(=O)n2Cc1cc(=O)n2c(C)cccc2n1	?	-18	0	-4	-5	0	/	/
c1ccc(CCN2CCN=C2Nc2ccccc2)cc1	-22%	-12	19	-6	-7	19	/	/
Nc1ccc(/C=C/C(=O)c2cccs2)cc1	25µM*	-12	52*	-7	-15	82*	?	21µM*
O=C(c1ccccc1F)N1c2nc(-c3ccco3)nn2C2(CCCCC2)[C@@H]2CCCC[C@@H]21	-22%	2	-1	2	2	-1	/	/
COc1ccc(NC(=O)COC(=O)Cc2ccc(-c3ccccc3)cc2)c(OC)c1	-15%	5	-1	1	-4	2	/	/
CCOC(=O)CN1N=C(c2ccc(Cl)cc2)CCC1=O	-4%	-30	0	-3	41*	1	-2	2%
CC(Sc1cccc[n+]1[O-])C(=O)Nc1cccc([N+](=O)[O-])c1 (configuration not stated)	-23%	-2	0	-5	11	3	/	/
O=C(Nc1ccc2nc(SCC(=O)N3CCc4ccccc43)sc2c1)c1ccc(F)cc1	5%	0	1	-1	1	5	/	/
Nc1[nH]c2cc([N+](=O)[O-])ccc2c1-c1ccccn1	-11%	-12	31*	-12	-8	65*	2	?
CCc1ccc(NC(=O)C[n+]2cc(-c3ccc(C)cc3)n3c2CCC3)cc1	?	-28	0	-10	42*	0	-1	-1%
O=S(=O)(c1cccc(S(=O)(=O)N2CCC(N3CCCCC3)CC2)c1)N1CCOCC1	/	14	0	-1	49*	-1	-2	1%
CC1CCC2C(=O)N(c3cccc(C(=O)Nc4ccc(F)cc4)c3)C(=O)C2C1 (configuration not stated)	-6%	-24	0	-2	57*	4	-1	2%
COc1ccc(-c2cc(C(F)F)nc(-n3nc(C)cc3C)n2)cc1	-9%	-60*	-1	-14	53*	6	-9	2%
CC1(C)CC2CC(C)(CN2C(=O)c2ccccc2)C1 (configuration not stated)	-17%	4	-1	-4	-5	0	/	/
CCOc1ccccc1NC(=O)C(C)Sc1nc2c(c(=O)[nH]1)CCCC2 (configuration not stated)	?	13	0	-1	-2	0	/	/
Cc1cccc(CNCc2ccccc2)c1	-8%	-10	0	-4	-1	5	/	/
O=C(NN1C(=O)/C(=C/c2ccc(O)c(O)c2)SC1=S)c1ccccc1	?	12	29	1	10	26	?	?
CCOC(=O)c1cccc(NC(=O)Cn2c(=O)c3cccn3c3ccccc32)c1	7%	-1	-1	-3	15	20	/	/
O=C(COc1ccc(F)cc1)Nc1ccccc1OCc1cc(=O)n2ccccc2n1	?	3	1	0	4	0	/	/
SMILES	USP1 inh	D1 antagonist	TRHR agonist-1	D1 PAM	TRHR enhancer-1	D1 agonist	TRHR enhancer-2	TRHR agonist-2
CCc1cc(OCCN(C)C)ccc1Cl	3%	-6	1	-1	1	3	/	/
Cc1ccccc1Cn1c2ccccc2c2cnn(CC(=O)NC(C)CCc3ccccc3)c(=O)c21 (configuration not stated)	6%	1	1	-3	5	3	/	/
Brc1ccc(/C=N/Nc2ccc3ccccc3n2)cc1	-21%	-25	0	2	51*	1	4	1%
COc1ccc(C(=O)NNC(=O)c2cccc(F)c2)cc1	7%	3	0	-4	45*	2	-1	1%
Cc1nnc(SCC(=O)Nc2ccc(Br)cc2)[nH]c1=O	-9%	5	-1	0	2	4	/	/
COc1ccc(N2C(=O)CC(Sc3nc(C)cc(C)c3C#N)C2=O)cc1 (configuration not stated)	-19%	-5	0	0	41*	4	-4	1%
COc1cccc(NC(=O)CCN2CCOCC2)c1	-20%	14	0	-2	62*	0	-3	7%
Cc1ccc(NC(=O)CSc2nc3nc(C)c(Br)cc3[nH]2)cc1F	-3%	-31*	0	-3	81*	3	-8	0%
CC(C)(C)c1ccc(OCCCC(=O)NNC(=O)c2ccccc2O)cc1	-8%	-10	0	-7	41*	15	-4	0%
O=C(NC1CCCC1)c1c[nH]c2ccc(S(=O)(=O)Nc3cccc(C(F)(F)F)c3)cc2c1=O	-13%	-1	0	3	1	8	/	/
Cc1ccc(NC(=O)CCn2nc(-c3ccccc3)c3ccccc3c2=O)c(C)c1	-21%	23	-1	-2	22	2	/	/
COc1ccc(CCC(=O)N2CCN(S(=O)(=O)c3ccc(C)cc3)CC2)cc1	-23%	-21	-1	-12	-5	0	/	/

Screens from PubChem.
